Compounds with a hit are over-represented: about 7.5% of the library has one in this group of screens.
Rab9 prom act = activates the Rab9 promoter; Huh7 Rab9 promoter-luciferase reporter, luminescence, 24 h; Potency, µM (top dose mostly 9.22 µM), hits mostly activators; 320,000 tested, 2.8% active; also: nearly all actives have a fitted effect of over 60% in size
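Measured in stably transfected Huh7 cells bearing a Rab9 promoter–luciferase construct: 24 h compound treatment at 37 °C, followed by luminescence detection.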
NPC1 promoter act = activators of NPC1 promoter | 320,000 tested, 2.4% active | Huh7 NPC1 promoter luciferase reporter, 24 h | Potency, µM (doses to about 9.22 µM), hits mostly activators; also: nearly all actives have a fitted effect of over 60% in size
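Readout is luciferase luminescence, reflecting NPC1 promoter activation in stably transfected Huh7 cells after 24 h compound exposure at 37 °C in reduced-serum medium with 10% FBS.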
FLuc modulator = inhibits or activates purified firefly luciferase, miR-21 counter-screen. AID 588342. 360,000 tested, 6.9% active. P08659. purified FLuc, Km substrates, luminescence inhibition. Potency, µM (doses to about 57.5 µM), hits mostly inhibitors; also: nearly all actives have a fitted effect of over 55% in size
Target sequence (P08659 whole entry, looked up): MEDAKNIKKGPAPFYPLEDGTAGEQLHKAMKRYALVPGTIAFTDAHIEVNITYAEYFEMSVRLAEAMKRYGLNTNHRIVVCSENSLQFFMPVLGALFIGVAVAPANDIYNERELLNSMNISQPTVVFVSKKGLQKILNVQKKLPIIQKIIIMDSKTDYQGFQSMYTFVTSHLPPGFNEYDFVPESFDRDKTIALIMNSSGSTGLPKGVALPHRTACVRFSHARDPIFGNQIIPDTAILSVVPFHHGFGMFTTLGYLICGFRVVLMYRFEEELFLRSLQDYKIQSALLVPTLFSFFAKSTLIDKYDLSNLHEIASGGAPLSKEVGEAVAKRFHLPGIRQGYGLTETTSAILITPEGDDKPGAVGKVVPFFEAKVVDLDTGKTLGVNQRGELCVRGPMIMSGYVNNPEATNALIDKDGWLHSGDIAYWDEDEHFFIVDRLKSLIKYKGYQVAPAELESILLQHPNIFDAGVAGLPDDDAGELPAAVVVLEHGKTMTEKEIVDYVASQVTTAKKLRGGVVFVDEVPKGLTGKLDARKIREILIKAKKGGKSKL
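Purified P. pyralis luciferase (10nM final) with 10uM D-luciferin and 10uM ATP (Km levels) in 50mM Tris acetate pH 7.5, 10mM Mg acetate, 0.01% Tween-20, 0.05% BSA; qHTS 6-point titration, ~60 µM downward; luminescence read.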
SMN2 splice enh = enhancers of SMN2 splice variant expression | HEK293 SMN2-luciferase splicing reporter, luminescence, 30-36 h | Potency, µM (series often up to 46.1 µM), usual class: activators | 210,000 tested, 2.8% active; also: nearly all actives have a fitted effect of over 55% in size
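HEK293 cells carry an SMN2 […]–luciferase reporter in which exon 7 inclusion puts luciferase in frame. Cells were plated 10-12 h before compound addition, then incubated 30-36 h at 37C. ONE-Glo luminescence was read; sodium butyrate at 4.5 mM final served as control.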
ELG1 genotox = genotoxicity induction in ELG1-luciferase HEK293T cells. HEK293T ELG1-luciferase reporter, luminescence, 16 h. Potency, µM (doses to about 46 µM), actives largely listed as activators. 330,000 tested, 1.3% active; also: nearly all actives have a fitted effect of over 60% in size
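Reporter readout depends on ELG1 protein level, which increases with genetic stress. After 16 hr compound exposure at 37 °C, luciferase activity was quantified using ONE-Glo.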
A number is an active result; n = inactive; u = inconclusive; x = no result shown; [ ] = dose if it differs, or a comment. Calls follow the shape of the dose curve; as a rule, active = well fitted curve in the direction sought with a large enough effect; inconclusive = small, poorly fitted or top-dose-only effect, or another doubt; inactive = no such curve, though single readings can be large; an effect the other way counts as inactive or inconclusive.

SMILES | Rab9 prom act | NPC1 promoter act | FLuc modulator | SMN2 splice enh | ELG1 genotox
O=C(C1CC1)N1N=C(c2ccc(F)cc2)CC1(O)C(F)(F)F (stereo not given) | n | n | n | x | n
Cc1ccc(-c2csc(N/N=C/c3ccco3)n2)cc1 | u | u | 9.5µM | n | n
O=C(NC1CCCCCC1)c1ccc2c(=O)n3c(nc2c1)CCCCC3 | 2µM | 2.8µM | 8.5µM | 13µM | 3.5µM
Cc1ccc(NC(=O)C(=O)NCc2ccco2)cc1 | x | x | n | 18µM | x
O=C(COc1ccc(CO)cc1Cl)Nc1ccc(F)cc1 | 1.12µM | 2µM | 0.849µM | n | 0.366µM
Cc1cccc(NC(=O)Nc2ccccc2[N+](=O)[O-])n1 | n | n | n | x | n
COC(=O)c1ccc(CNC(=O)CSC2=NCCS2)cc1 | n | n | n | n | n
O=C(Nc1ccc([N+](=O)[O-])cc1)c1ccccc1 | 3.2µM | 2.2µM | 17µM | x | n
CSCCC=O | x | x | x | n | x
CCOC(=O)C1CCN(S(=O)(=O)c2cccc(-c3cn4cc(C)ccc4n3)c2)CC1 | n | n | 8.49µM | n | n
O=C(NC(=S)Nc1ccc(O)cc1)c1ccccc1Cl | 4µM | u | u | u | u
O=C(Nc1ccccc1[N+](=O)[O-])C1COc2ccccc2O1 (stereo not given) | 3.55µM | 2.82µM | 9.53µM | x | u
O=C(O)CCSCc1ccc(I)cc1 | x | x | x | n[9.22 µM] | x
CCOc1ccc2nc(NC(=O)c3nc(SC)ncc3Cl)sc2c1 | x | x | n | n | x
CCOc1ccc(-n2nc3ccc(NC(=O)COc4ccccc4)cc3n2)cc1 | x | x | n | n | x
Cc1ccc(N=C2C(=O)Nc3ccccc32)cc1 | n | n | u | x | n
Nc1nc(-c2ccccn2)nc(N)c1Cc1c(F)cccc1Cl | n | n | 27µM | n | n
Cc1c(/C=N/NC(=O)c2sc3ccccc3c2Cl)cnn1C | n | n | u | n | n
O=C(c1cccc(F)c1)N1CCC2(CC1)CCN(c1ccncc1)CC2 | x | x | x | n | x
CCCOCc1ccc(O)c2ncccc12 | n | n | n | x | n
Clc1cnc(N/N=C/c2cccs2)c(Cl)c1 | 3.98µM | 2.24µM | 9.53µM | u | u
Cc1ccc(C(=O)c2sc(Nc3ccccc3F)c(S(=O)(=O)c3ccccc3)c2N)c(C)c1 | x | x | n | x | x
COc1ccc(OCc2nnc(SCC(=O)Nc3ccc(C)cc3)o2)cc1 | n | n | n | x | n
O=C(O)c1ccccc1NS(=O)(=O)c1ccc(NNC(=S)Nc2ccc(OC(F)F)cc2)c([N+](=O)[O-])c1 | n | n | 19µM | n | n
COc1ccc(-c2noc(-c3cccnc3)n2)cc1OC | 3.5µM | u | 15µM | u | u
SMILES | Rab9 prom act | NPC1 promoter act | FLuc modulator | SMN2 splice enh | ELG1 genotox
CCCCN(C)c1ncnc2c1cnn2-c1cccc(Cl)c1 | x | x | 2.7µM | x | x
CCOC(=O)C1CCN(c2nc3ccccc3nc2C(C#N)C(=O)NCCc2ccccc2)CC1 (stereo not given) | n | u | 19µM | n | n
Cc1ccccc1OCCCCn1c(CO)nc2ccccc21 | n | n | n | n | n
CC(=Nc1ccccc1)c1sc2ccccc2c1O | u | n | 1.5µM | 11µM | 2.9µM
COc1ccc(/C=N/NC(=O)CC(=O)N/N=C/c2ccc(OC)cc2)cc1 | n | n | n | u | n
CC1=NN(c2ccccc2)C(=O)C1N=Nc1ccc(N)cc1 (stereo not given) | n | n | u | n | n
CC1CCC(N2CC(=O)N(C3CCCCC3)C(c3ccc(F)cc3)C2=O)CC1 (stereo not given) | x | x | n | x | x
O=S(=O)(c1ccccc1)c1nc(-c2cccs2)oc1SCc1ccccc1F | x | x | n | n | x
C=CCn1c(-c2ccc(OC)cc2)nc2ccccc21 | n | n | 13µM | u | n
O=C(Nc1ccc(Cl)cc1)Nc1ccccn1 | 2.24µM | 2.82µM | 5.36µM | x | u
O=C(Nc1ccc2nn(-c3ccccc3)nc2c1)c1ccco1 | 3.5µM | 2.8µM | u | 4µM | u
COc1ccc(NC(=O)N(C)C[C@H]2Oc3c(NC(=O)c4nc5ccccc5s4)cccc3C(=O)N([C@@H](C)CO)C[C@H]2C)cc1 | x | x | x | x | n
COc1ccc(-c2nnc(SCC(=O)c3cccs3)o2)cc1 | 2.24µM | 3.55µM | 2.39µM | n | 10.3µM
